Reference: PubChem BioAssay AID2550 (Johns Hopkins Ion Channel Center, 2010)
Hit rate of the full screen: of about 310,000 compounds, about 380 (0.12%) were called active.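 How the source made its calls: active means B-score of the integrated fluorescence ratio above library mean plus 3 SD, and starting fluorescence ratio within library mean plus 5 SD; inactive means the rest.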 What follows is part of a selection rich in actives, with near analogues and random picks from the rest.

The molecules below were run against Short transient receptor potential channel 6 (Mus musculus) (UniProt Q61143) (assay: mouse TRPC6 channel activators, primary screen, cell-based, HEK293, membrane potential dye (AID 2550;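 further: higher score means more depolarization so channel activation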)). Conditions: HEK293-TRPC6 membrane potential dye fluorescence, at 10 µM; active compounds read high.
Chain of Short transient receptor potential channel 6 (Mus musculus) (Q61143 whole entry, looked up): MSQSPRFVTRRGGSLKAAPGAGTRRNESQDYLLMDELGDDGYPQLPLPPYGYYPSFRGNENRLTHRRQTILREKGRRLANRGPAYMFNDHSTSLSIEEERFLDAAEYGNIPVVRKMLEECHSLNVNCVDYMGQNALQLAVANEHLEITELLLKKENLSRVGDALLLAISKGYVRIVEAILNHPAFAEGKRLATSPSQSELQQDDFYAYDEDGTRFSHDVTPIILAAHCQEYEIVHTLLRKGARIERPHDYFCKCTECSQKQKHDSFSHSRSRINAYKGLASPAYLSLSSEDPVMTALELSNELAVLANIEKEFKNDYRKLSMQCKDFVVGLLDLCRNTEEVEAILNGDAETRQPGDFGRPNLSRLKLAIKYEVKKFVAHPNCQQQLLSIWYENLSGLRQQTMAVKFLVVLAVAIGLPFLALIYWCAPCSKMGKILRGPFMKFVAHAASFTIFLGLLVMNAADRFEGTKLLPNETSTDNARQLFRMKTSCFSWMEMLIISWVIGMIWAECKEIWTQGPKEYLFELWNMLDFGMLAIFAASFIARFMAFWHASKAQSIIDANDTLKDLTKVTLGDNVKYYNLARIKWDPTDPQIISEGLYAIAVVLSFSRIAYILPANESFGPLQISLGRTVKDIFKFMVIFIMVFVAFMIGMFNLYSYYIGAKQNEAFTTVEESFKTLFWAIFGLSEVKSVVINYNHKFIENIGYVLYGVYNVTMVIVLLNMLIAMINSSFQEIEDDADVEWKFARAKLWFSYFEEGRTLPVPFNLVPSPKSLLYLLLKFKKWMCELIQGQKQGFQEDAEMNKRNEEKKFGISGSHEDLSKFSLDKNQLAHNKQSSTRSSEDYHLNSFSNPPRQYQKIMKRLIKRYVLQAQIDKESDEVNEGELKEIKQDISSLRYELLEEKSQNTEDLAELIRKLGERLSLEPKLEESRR

| SMILES | B-score |
| --- | --- |
| [O-][n+]1onc2c1CCc1[nH]c(-c3ccccc3)nc1-2 | inactive |
| COc1ccc2[nH]c(=O)c(CNc3ccc(C)c(C)c3)cc2c1 | inactive |
| COc1ccc(NC(=O)CS(=O)(=O)c2ccccc2)cc1 | inactive |
| CCCN(CCC)c1nc2c(C)cccn2c(=O)c1/C=C1/SC(=S)N(Cc2ccco2)C1=O | inactive |
| COc1cc2c(cc1OC)C(C(=O)NCc1ccco1)C1c3ccccc3CCN1C2=O (stereo unspecified) | inactive |
| CC(=O)c1ccc(N2CCN(S(=O)(=O)c3c(C)[nH]c(=O)[nH]c3=O)CC2)cc1 | inactive |
| CC(C)(C)n1nnnc1C(c1ccc(Cl)cc1)N1CCSCC1 (stereo unspecified) | inactive |
| Cc1cccc(C)c1NC(=O)CSc1nc2c([nH]1)c(=O)n(C)c(=O)n2C | inactive |
| COC(=O)c1ccc(NC(=O)CSc2nnc(CNc3ccc(OC)cc3)n2C)cc1 | inactive |
| COCCNC(=O)/C(C#N)=C/c1nc(N(C)C)n(-c2ccc(F)cc2)c1Cl | inactive |
| CCN(CC)CCNCc1ccc(OCc2ccc(Cl)nc2)c(OC)c1 | inactive |
| C=CCc1cc(S(=O)(=O)c2ccc(O)c(CC=C)c2)ccc1O | inactive |
| CCc1ccc(C(=O)NNC(=O)C2CCN(c3ncnc4sc(C)c(C)c34)CC2)cc1 | inactive |
| CCOc1ccc(S(=O)(=O)N2CCC(C(=O)NCc3ccccn3)CC2)cc1Cl | inactive |
| Cn1c(-c2ccc(C(=O)c3ccccc3)s2)nc2ccccc21 | inactive |
| CC(=O)Nc1ccc(NC(=O)COc2ccc(S(=O)(=O)NC(C)c3ccccc3)cc2)cc1 (stereo unspecified) | inactive |
| CCN1C(=NCCc2cccnc2)N[C@@H](c2ccccc2)[C@H](C(=O)OC)[C@H]1C | inactive |
| CCN(CC)C(=O)N1CCN(C(=O)c2ccc(C)cn2)CC1 | inactive |
| CCOc1cc(-c2conc2N)cc(OCC)c1OCC | inactive |
| Cc1cccc2[nH]c(CN(C)C(=O)C3CCC(=O)N(CCc4ccccc4)C3)nc12 (stereo unspecified) | inactive |
| COc1c(O)ccc2c1CN1CCc3cc4c(cc3C1C2)OCO4 (stereo unspecified) | inactive |
| Cc1cc(Cl)ccc1C(=O)C1CCCN(C(=O)CCN2CCCO2)C1 (stereo unspecified) | inactive |
| CC(=O)c1ccc(NC(=O)C(C)NCc2ccc(Cl)cc2)cc1 (stereo unspecified) | inactive |
| COc1ccc(CC(NC(C)=O)C(=O)NC2CCN(C(=O)C3CC3)CC2)cc1OC (stereo unspecified) | inactive |

| SMILES | B-score |
| --- | --- |
| CCn1cc(C(=O)NCCO)c(=O)c2cc(F)c(N3CCN(C)CC3)cc21 | inactive |
| COc1ccc(CNC(=O)COC(=O)/C=C/c2ccc(S(=O)(=O)N3CCOCC3)cc2)cc1 | inactive |
| CCOC(=O)CSC1=N/C(=C/c2ccc(-n3cncn3)cc2)C(=O)N1C(C)=O | inactive |
| O=C(COc1ccc2ccc(=O)oc2c1)NCC(O)c1ccccc1 (stereo unspecified) | inactive |
| CCn1cc(C(=O)N2CC=C(c3ccccc3)CC2)c(=O)c2ccc(C)nc21 | inactive |
| CCC(C)N1C(=O)S/C(=C/c2ccc(Sc3nc4ccccc4[nH]3)o2)C1=O (stereo unspecified) | inactive |
| Cc1ccc(NC(=O)CN2C(=O)NC(C)(c3ccc(Cl)cc3)C2=O)c(Br)c1 (stereo unspecified) | inactive |
| O=C(NCCNc1ccccc1[N+](=O)[O-])c1ccccc1F | inactive |
| CCOC(=O)/C=c1\s/c(=C\c2ccc(C#N)cc2)c(=O)n1CC(=O)Nc1cccc(C)c1C | inactive |
| O=[N+]([O-])c1cccc(/C=N/Nc2ncc(Br)cn2)c1 | inactive |
| CCC(c1nnc(SCC(=O)NNC(=O)c2ccccc2)n1Cc1ccccc1)N(C)C (stereo unspecified) | inactive |
| Cc1ccc(NC(=O)c2sc3nc(N)c(C#N)cc3c2N)cc1 | inactive |
| CC(C)Cc1oc(C(=O)O)cc1CN | inactive |
| N#C/C(=C/c1ccc(N2CCCCC2)o1)C(=O)NCCc1c[nH]c2ccccc12 | 33.2 (active) |
| O=C(CC1C(=O)NCCN1C(=O)c1ccc([N+](=O)[O-])cc1)Nc1cccc(Cl)c1 (stereo unspecified) | inactive |
| Cc1sc(NC(=O)C2C3CCC(O3)C2C(=O)O)c(C(=O)OC(C)C)c1-c1ccc(Cl)cc1 (stereo unspecified) | inactive |
| CCOC(CNC(=O)C(=O)NCC(c1ccco1)N1CCN(c2ccc(OC)cc2)CC1)OCC (stereo unspecified) | inactive |
| CCCCNC(=O)N1CCN(S(C)(=O)=O)CC1 | inactive |
| CC(NC(=O)CNC(=O)Cc1cccc2ccccc12)c1ccc(S(N)(=O)=O)cc1 (stereo unspecified) | inactive |
| COc1ccc(CCC(=O)c2ccc(OC)cc2)cc1 | inactive |
| O=c1[nH]oc(O)c1-c1ncc(C(F)(F)F)cc1Cl | inactive |
| CCOC(=O)C1=C(O)/C(=C/c2cc(C)n(-c3ccccc3)c2C)N=C1C | inactive |
| COc1ccc(S(=O)(=O)n2nc(C)c(S(=O)(=O)N3CCOCC3)c2C)cc1 | inactive |
| CC(=O)N/C(=C/c1ccc(Cl)cc1)C(=O)NCCc1c[nH]c2ccccc12 | inactive |

| SMILES | B-score |
| --- | --- |
| CCCCCCn1cc(C(=O)O)c(=O)c2cc(F)c(N3CCCCC3)cc21 | 12.2 (active) |
| COc1cccc(OC)c1C(=O)Nc1c(C(=O)N2CCN(c3ccccn3)CC2)oc2ccccc12 | inactive |
| COc1cccc2c1CCC(NC(C)=O)C2=O (stereo unspecified) | inactive |
| CNc1nc(Nc2ccc(C)c(Cl)c2)nc(N)c1[N+](=O)[O-] | inactive |
| CC(=O)c1c(C)[nH]c(C(=O)N2CCN(S(=O)(=O)c3ccc(F)c(F)c3)CC2)c1C | inactive |
| CCN(CC(=O)NCc1ccc(Cl)cc1)C(=O)CSc1ccccc1 | inactive |
| CC(=O)N(Cc1cccs1)C1CCOC(C)(C)C1 (stereo unspecified) | inactive |
| Cc1cc(Nc2ccc(C(=O)N3CCCCC3)cc2)c2cccc(C)c2n1 | inactive |
| O=C(Nc1ccc(N2CCCC2=O)cc1)c1cncc(Br)c1 | inactive |
| Cc1cc2c(cc1C)[n+](C)cn2CC(O)COCC1CC=CCC1 (stereo unspecified) | inactive |
| CCOC(=O)c1nc(-c2ccc3c(c2)OCO3)[nH]c1C | inactive |
| O=C1CC2(CC(c3ccc(Cl)cc3)=NO2)C(=O)N1c1ccccc1 (stereo unspecified) | inactive |
| Cc1ccc(NC(=O)C2CCN(S(=O)(=O)c3ccc4c(c3)NC(=O)CO4)CC2)cc1C | inactive |
| COCCOC(=O)c1sc(=S)n(CCOC)c1N | inactive |
| O=C(CN1C(=O)NC2(CCCCC2)C1=O)NCCc1c[nH]c2ccccc12 | inactive |
| CCOc1ccc(S(=O)(=O)N2CCCCCC2)c2ccccc12 | inactive |
| C#CC(C)(C)NC(=O)c1cnc(-c2ccccc2)nc1-c1ccccc1 | inactive |
| Cc1ccc(-c2ccc(/C=N/NC(=O)CN3CCOCC3)o2)cc1[N+](=O)[O-] | inactive |
| Cc1cc(/C=N/n2cnnc2)c(C)n1-c1ccc2ncccc2c1 | inactive |
| COc1ccccc1CN1CCNC(=O)C1CC(=O)N(C)CC1CCOCC1 (stereo unspecified) | inactive |
| Cc1ccc(CNC(=O)c2ccccc2CCc2ccccc2)cc1 | inactive |
| CN(C)c1ccc(/C=C2\NC(=S)N(Cc3ccccc3)C2=O)cc1 | 22.1 (active) |
| CCn1ccnc1CN1CCCC(C(=O)c2ccc3c4c(cccc24)CC3)C1 (stereo unspecified) | inactive |
| Cc1ccc(N(CCC(=O)O)S(=O)(=O)c2cccc(C(F)(F)F)c2)cc1 | inactive |

| SMILES | B-score |
| --- | --- |
| CC(C)C(c1nnnn1C(C)(C)C)N1CCN(Cc2cccnc2)CC1 (stereo unspecified) | inactive |
| Cc1ccc(Cl)cc1N1CCN(C(=O)c2cccc3c(=O)c(C)c(-c4ccccc4)oc23)CC1 | inactive |
| Cn1c(SCC(=O)Nc2ccc(Cl)cc2)nc(O)cc1=O | inactive |
| O=C(CSc1nnc(Cn2cnc3ccccc32)o1)c1ccccc1 | inactive |
| O=C1/C(=C\c2ccsc2)NC(=S)N1c1ccccc1 | inactive |
| O=[N+]([O-])c1ccccc1N/N=C1\CCc2ccccc21 | inactive |
| O=C(NC1CCCCC1)C1CC(=O)N(CCc2ccccc2)C1 (stereo unspecified) | inactive |
| COc1ccc(C(C)C)cc1S(=O)(=O)Nc1ncn[nH]1 | inactive |
| CCn1ccnc1CNC(=O)CC1C(=O)NCCN1Cc1ccc(F)cc1Cl (stereo unspecified) | inactive |
| CCc1ccc2oc(=O)cc(CN3CCCCC3C)c2c1 (stereo unspecified) | inactive |
| CC(C)(C)n1nnnc1C(c1ccc2ncccc2c1)N1CCSCC1 (stereo unspecified) | 12.7 (active) |
| COc1ccc(CN2CCC(c3nc4ccc(Cl)cc4[nH]3)CC2)cc1 | inactive |
| O=S(=O)(c1cccc2nonc12)N1CCN(c2cccc(Cl)c2)CC1 | inactive |
| O=C(COc1cc2oc(=O)c3c(c2cc1Cl)CCC3)NCCCN1CCOCC1 | inactive |
| CC(O)c1ccc(OCCN(C)c2ccccn2)cc1 (stereo unspecified) | inactive |
| CC(NCc1ccccc1OC1CCCC1)c1ccccc1 (stereo unspecified) | 14.5 (active) |
| O=C(O)CCn1c(SCc2cc(=O)n3ccccc3n2)nc2ccsc2c1=O | inactive |
| Cc1nnc(NC(=O)Cn2c(=O)sc3ccccc32)s1 | inactive |
| CCn1cc(/C=C(\NC(=O)c2cc(OC)c(OC)c(OC)c2)C(=O)N2CCN(C)CC2)c2ccccc21 | inactive |
| COc1cccc(-c2cccc(NC(=O)C3CCN(C4CCC4)CC3)c2)c1 | inactive |
| O=C(NCCS(=O)(=O)NCc1ccc(Cl)cc1)c1ccccc1 | inactive |
| COC(=O)c1ccc(NC(=O)CSc2nnc(-c3ccncc3)n2C)cc1 | 12.9 (active) |
| O=C1CSC2=NCN(c3ccccc3)CN12 | inactive |
| COc1ccc2oc(C(=O)NCC(Cc3ccccc3)N(C)C)c(C)c2c1 (stereo unspecified) | inactive |

| SMILES | B-score |
| --- | --- |
| CN1CCN(/N=C/c2ccc(-c3ccc([N+](=O)[O-])cc3)o2)CC1 | 16.2 (active) |
| CCCCn1c(N)c(N(CCOC)C(=O)c2cccc(OCc3ccccc3)c2)c(=O)[nH]c1=O | inactive |
| O=C(NNc1ccccc1Cl)C(O)(c1cccc(C(F)(F)F)c1)c1cccc(C(F)(F)F)c1 | inactive |
| CCOC(=O)c1sc2nc(CSCC(=O)OCc3ccc(C(=O)OC)o3)[nH]c(=O)c2c1C | 18.9 (active) |
| Cc1cc(N2CCN(c3ccc(F)cc3)CC2)n2ncnc2n1 | inactive |
| CN1C(CC(=O)Nc2ccc(Br)cc2)c2ccccc2CC1(C)C (stereo unspecified) | inactive |
| COc1ccc(NC(=O)c2oc3ccc(S(=O)(=O)N4CCOCC4)cc3c2C)cc1 | inactive |
| CCC(=O)c1ccc(OCC(=O)OCC(=O)NC2CCCCCC2)cc1 | inactive |
| CCOc1ccc(CN(C)C(=O)c2ccc(=O)[nH]c2)cc1 | inactive |
| O=C1NC(=O)C(c2ccc(Cl)cc2)N1 (stereo unspecified) | inactive |
| CCOCCN(C=O)c1cccc(OC)c1 | inactive |
| Nc1c(C(=O)c2cccs2)sc2nsc(SCCN3CCCCC3)c12 | 19.2 (active) |
| O=C(COc1ccccc1)Nc1nonc1NC(=O)COc1ccccc1 | inactive |
| COc1nc(N(C)C)nc(N2CC(=O)N(CCNS(=O)(=O)c3ccc(C)cc3)C2=N)n1 | inactive |
| COc1cccc(CNC(=O)C2CC(=O)N(C3CCCCCCC3)C2)c1 (stereo unspecified) | inactive |
| C[C@]1(C(=O)NCCc2c[nH]c3ccccc23)C=C[C@@H](Cc2ccccc2)N1C(=O)c1ccccc1 | inactive |
| Cc1ccc(S(=O)(=O)c2nnn3c2nc(N2CCN(c4ccccn4)CC2)c2ccccc23)cc1 | inactive |
| COC(=O)c1ccc(NC(=O)CSc2nnc(C3CC3)n2C)cc1 | inactive |
| Cc1ccc(CNC(=O)Cn2c(=O)c3sccc3n(Cc3cccc([N+](=O)[O-])c3)c2=O)cc1 | inactive |
| COc1ccc(-n2ncc3c2CC(C)(C)CC3NC(=O)CCc2c(C)noc2C)cc1 (stereo unspecified) | inactive |
